Where a name gives a salt, the structure may show the parent alone.

This assay relates to A549-TP53BP1-CLTA. Description: phenotypically active (imaging signature differs from DMSO and reproducible) at any of 0.3-9 uM (binary (1 = active, 0 = inactive)); higher = active. The note with it: treatment time: 24 h. Summed up: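 Fifteen gene-edited A549, HepG2 and WPMY1 reporter lines (BFP segmentation plus GFP and RFP/FusionRed markers) were treated at 0.3, 1, 3 or 9 µM for 24 h, four wells each, then imaged live. Live-cell features per well were normalised to DMSO control wells. Deviation required ≥3 of 4 wells beyond the 95th percentile of DMSO Euclidean distances, and reproducibility required median replicate Pearson correlation above the 95th percentile of non-replicates. Phenotypic activity needed both criteria.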
Take `O=C(CCCCCCC(=O)Nc1ccc([C@H]2O[C@@H](CSc3nc(-c4ccccc4)c(-c4ccccc4)o3)C[C@@H](c3ccc(CO)cc3)O2)cc1)NO` [Tubacin]: the phenotypically active is 0 (inactive).
Under `CC1CNCCN1S(=O)(=O)c1cccc2cnccc12` (centres undefined) [H-7 dihydrochloride] stands 0 (inactive).
For the compound `COc1cc(OC)c2c(=O)[nH]c(-c3cc(C)c(OCCO)c(C)c3)nc2c1` [apabetalone], the phenotypically active is 0 (inactive).
For the compound `CC1(CN2CCC(n3c(=O)[nH]c4ccccc43)CC2)OCc2ccccc2-n2cccc21` (centres undefined), the phenotypically active is 0 (inactive).
`N#Cc1ccc2ncnc(NCCc3ccccc3)c2c1` [Senexin A]: the phenotypically active is 0 (inactive).
`Nc1ccc(N=Nc2ccccc2)c(N)n1` [phenazopyridine]: the phenotypically active is 0 (inactive).
Next, `O=C(CCCCCCC(=O)NO)NO`: 0 (inactive).
Next, `CC(C)(C)c1ccc(C(O)CCCN2CCC(C(O)(c3ccccc3)c3ccccc3)CC2)cc1` (centres undefined) [terfenadine]: 0 (inactive).
Under `COc1ccccc1C(=O)Nc1cc2c(cc1N1CCCC1)n(C)c(=O)n2C` stands 0 (inactive).
On to `CCC(=O)N1CCOc2c(cc(-c3ccc(OC)c(OC)c3)cc2OC[C@H]2CCCN(C)C2)C1`, for which the phenotypically active was 0 (inactive).
As for `CCc1nc(-c2cccc(C)c2)c(-c2ccnc(NC(=O)c3ccccc3)c2)s1`, the phenotypically active was 0 (inactive).
On to `Cc1ccc(S(=O)(=O)n2c(N)nc3ccccc32)cc1`, for which the phenotypically active was 0 (inactive).
As for `Cc1ccc(NC(=O)c2cccc(C(C)(C)C#N)c2)cc1Nc1ccc2ncn(C)c(=O)c2c1`, the phenotypically active was 1 (active).
Next, `Cn1cc(-c2cnc3ccc4ccc(CS(=O)(=O)NCc5ccccn5)cc4c(=O)c3c2)cn1`: 0 (inactive).

The values are drawn from the supplement of paper PMC7411054.
